Laboratory results from PubChem BioAssay AID1034 (Columbia University Molecular Screening Center, 2008).
The list shows a part of the results. Values without a mark were called inactive.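 The calls were made as follows: active = activation above 30% in triplicate retests at 2 µM, then confirmed by visual review of the well images; inactive = the rest.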

Test: potentiators of TNFa-induced VCAM1 expression, confirmation, imaging, HUVEC, triplicate retest (AID 1034);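 also: scaled per plate between unstimulated and TNFa-stimulated DMSO control wells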
Conditions: HUVEC TNFa-stimulated VCAM-1 immunofluorescence imaging; at 2 µM; stronger effect = higher value
`CCCOc1cc(C)c(S(=O)(=O)n2nnc3ccccc32)cc1C` showed an activation of -4.7%.
Compound `COc1ccc(OC)c(N=Cc2c(O)[nH]c3ccccc23)c1` has an activation of -13.9%.
In the case of `CCN(CC(=O)Nc1ccc2c(c1)OCCO2)Cc1cc(=O)oc2cc(C)c(C)cc12`, the activation is reported as -6.7%.
In the case of `CC1(C)CC(=O)C=C(N2CCCC2)C1`, the activation is reported as -17.7%.
`Cc1cccc2cc(CN(Cc3ccc4c(c3)OCO4)Cc3nnnn3C3CCCC3)c(=O)[nH]c12` showed an activation of 4.1%.
`CCOc1ccc(N=C2NC(=O)S/C2=C\c2ccc(O)cc2)cc1` gave an activation of -20.4%.
`O=C(Nc1ccncc1)c1c(F)cccc1F` gave an activation of -14.6%.
In the case of `CC(=O)c1cnn(-c2cc(Oc3ccc(F)cc3)ncn2)c1C`, the activation is reported as -14.8%.
With `CCCCN(C)C(=O)C1CCN(Cc2ccccn2)CC1` the activation was -13%.
`CC1=NN(C(C)C)C(=O)C1` gave an activation of -8.4%.
For `COc1ccc(/C=N/Nc2nc3ccccc3o2)cc1OC`, the activation was -3.9%.
`COCCNS(=O)(=O)c1cc(Br)ccc1OC` gave an activation of -14.1%.
In the case of `CCOc1cc(-c2cc(-c3ccc(OC)cc3)nc(N)c2C#N)ccc1O`, the activation is reported as -5.2%.
